What all share (type): functional
Experiment [1] deals with Solute carrier family 2, facilitated glucose transporter member 1 (Homo sapiens) (UniProt P11166). Description: ST_JUDE_LEISH: Cytotoxicity at 2uM final concentration against transgenic Leishmania Mexicana promastigotes LmGLUT1 that are glucose transport deficient and complemented with the human glucose transporter GLUT1. Activity is measured by DNA content using SYBR green in vitro.

Experiment [2] deals with Hexose transporter 1 (Plasmodium falciparum) (UniProt O97467). Description: ST_JUDE_LEISH: Cytotoxicity at 2uM final concentration against transgenic Leishmania Mexicana promastigotes LmPfHT that are glucose transport deficient and complemented with the Plasmodium falciparum hexose transporter. Activity is measured by DNA content using SYBR green in vitro.
In experiment [3] the target is Glucose transporter (Leishmania mexicana) (UniProt O61059). Description: ST_JUDE_LEISH: Cytotoxicity at 2uM final concentration against transgenic Leishmania Mexicana promastigotes LmGT2 that are glucose transport deficient and complemented with the L. Mexicana glucose transporter 2. Activity is measured by DNA content using SYBR green in vitro.

Solute carrier family 2, facilitated glucose transporter member 1 (Homo sapiens), sequence (P11166 whole entry): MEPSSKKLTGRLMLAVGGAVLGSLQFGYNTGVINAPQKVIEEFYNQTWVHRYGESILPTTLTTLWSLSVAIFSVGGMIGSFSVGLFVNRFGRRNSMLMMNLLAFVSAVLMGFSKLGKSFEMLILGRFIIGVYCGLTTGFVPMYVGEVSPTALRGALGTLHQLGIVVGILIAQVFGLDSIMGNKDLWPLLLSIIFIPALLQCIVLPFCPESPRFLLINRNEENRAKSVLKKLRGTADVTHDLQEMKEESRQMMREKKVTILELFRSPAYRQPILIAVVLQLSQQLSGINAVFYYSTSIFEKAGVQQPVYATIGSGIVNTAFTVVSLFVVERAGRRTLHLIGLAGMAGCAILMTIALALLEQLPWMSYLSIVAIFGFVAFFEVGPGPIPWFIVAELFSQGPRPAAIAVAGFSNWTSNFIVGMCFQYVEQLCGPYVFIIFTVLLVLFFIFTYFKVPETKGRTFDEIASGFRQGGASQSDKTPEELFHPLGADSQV

Turning to `Clc1ccc(OCCC2CCN(CCCCCCCN3CCC(CCOc4ccc(Cl)c(Cl)c4)CC3)CC2)cc1Cl`, the inhibition in experiment [1] was 9.59%; in experiment [2], 11.4%; in experiment [3], 3.47%.

`OC(CN1c2ccccc2Sc2ccccc21)CN(C1CCCCC1)C1CCCCC1` (stereo not drawn): the inhibition in experiment [1] came to 6.08%; in experiment [2] it was 6.38%; in experiment [3], 3.8%.

Turning to `CCN(CC)CCN(Cc1ccc(-c2ccc(C(F)(F)F)s2)cc1)C(=O)Cn1c(CCc2cccc(F)c2F)nc(=O)c2ccccc21`, the inhibition came out at 1.5% in experiment [1], 2.39% in experiment [2] and 2.57% in experiment [3].

For `CC(C)(C)c1ccc(CNCCOc2ccc(Nc3nnc(-c4ccc(-c5ncc[nH]5)cc4)o3)c3ccccc23)cc1`, the inhibition came to 2.98% in experiment [1], 2.75% in experiment [2] and 2.83% in experiment [3].

`CCOC(=O)c1ccc2[nH]c(-c3ccc(C(=O)NCc4ccc(C(C)(C)C)cc4)cc3)nc2c1`: the inhibition was 4.63% in experiment [1], 2.27% in experiment [2] and 1.02% in experiment [3].

`COc1ccc(C(C(=O)NC2CCN(C[C@H](O)c3ccnc4ccc(OC)cc34)CC2)N2CCN(c3ccc(F)cc3)CC2)cc1` (stereo partly drawn): the inhibition stood at 1.52% in experiment [1], 1.23% in experiment [2] and 1.93% in experiment [3].

In the case of `NC(=O)COc1c(C2CCN(CCCCNC(=O)c3ccc(-c4ccc(Cl)cc4)c(O)c3)CC2)ccc2c1CCCC2`, the inhibition in experiment [1] was -0.69%; in experiment [2], 2.57%; in experiment [3], 2.53%.

Consider `CN1CCCC(CN2CCN(Cc3cccc(-c4ccc(-c5nc6cc(F)ccc6[nH]5)cc4)c3)CC2)C1` (stereo not drawn), for which the inhibition worked out at 2.66% in experiment [1], 1.97% in experiment [2] and 1.35% in experiment [3].

Turning to `CCOc1cc(C(=O)NC2CCN(Cc3ccccc3)CC2)ccc1-c1nc2cc(Cl)c(F)cc2[nH]1`, the inhibition stood at 3.61% in experiment [1], 2.49% in experiment [2] and 3.19% in experiment [3].

In the case of `CC(CN(C)C)C(=O)Nc1ccc(-c2csc(-c3nc4ccccc4[nH]3)c2)cc1` (stereo not drawn), the inhibition in experiment [1] was found to be 0.09%; in experiment [2] it was 3.49%; in experiment [3], 3.09%.

For `COc1ccc2nccc([C@@H](O)CN3CCC(NC(=O)c4ccc(OC)c(N)c4)CC3)c2c1`, the inhibition stood at 14.9% in experiment [1], 16.7% in experiment [2] and 11.5% in experiment [3].

Broadly, the inhibition is the drop in the measured response relative to a control, in per cent.

These data come from ChEMBL document CHEMBL3433997, “St. Jude Leishmania screening dataset” (2016).
